# Assay results: PubChem BioAssay AID1745856 (National Center for Advancing Translational Sciences (NCATS), 2022)
# The campaign covered roughly 120,000 compounds. About 270 (0.23%) were called active. Another 5% or so got no clear call; they are omitted. Calls follow the shape of the full dose curve. What follows is part of a selection rich in actives, with near analogues and random picks from the rest. Where a call stands in place of a potency, no number is given.
# Test: Primary qHTS Assay for Foot and Mouth Disease Virus Antivirals against NCGC Sytravon and CBC Compound Libraries: Firefly Luciferase Signal; also: nearly all actives have a fitted effect of over 60% in size
# Settings: FMDV antiviral cell assay; series mostly up to 57.5 µM
# Potency is read from the fitted curve at half-maximal effect.
row,Compound,Potency
1,CCCCCNC(=O)CCc1c[nH]c2ccccc12,inactive
2,CCOc1cc(/C=C2\NC(=O)NC2=O)cc(Br)c1OCc1cccc2ccccc12,inactive
3,COc1cc(NC(=O)C2CCCN2C(=O)C23CC4CC(CC(C4)C2)C3)c(OC)cc1Cl (configuration not stated),inactive
4,Cc1nc(-c2ccc(F)cc2)sc1C(=O)N[C@H](C(=O)O)C(C)C,inactive
5,Cc1ccc2c(Cl)cc(Cl)c(OCC(=O)N3CCCCCC3)c2n1,inactive
6,Nc1nccnc1C(=O)Nc1cccc(NC(=O)c2ccncc2)c1,inactive
7,COc1ccc(-c2nc(CSCC(=O)NC3CCCCCC3)c(C)o2)cc1OC,14.1 µM (active)
8,COc1ccc2c(C)c(CC(=O)Nc3nnc(C(C)C)s3)c(=O)oc2c1OC,inactive
9,O=C(NCc1ccc(F)cc1)c1cc(S(=O)(=O)C2CCS(=O)(=O)C2)ccc1F (configuration not stated),inactive
10,C[C@H](NC(=O)C(c1ccccc1)c1ccccc1)C(=O)O,inactive
11,CCOC(=O)c1cc(NC(=O)c2ccc(-c3ccccc3)cc2)ccc1N1CCOCC1,inactive
12,O=C(CCc1nc2ccccc2s1)NC1CCCCCC1,inactive
13,CCOc1ccccc1OCC(=O)Nc1cccc2ncccc12,8.91 µM (active)
14,O=C(NC1CC1)C(Sc1c(Cl)cccc1Cl)c1ccccc1 (configuration not stated),inactive
15,COc1ccccc1NC(=O)c1cc2ccccc2cc1OCC(N)=O,inactive
16,CCN(C(=O)CSc1nc(-c2ccccc2Cl)nc2cc(=O)[nH]n12)c1ccccc1,inactive
17,Cc1cccc(C)c1Nc1nc(-c2ccccc2)cs1,inactive
18,O=S(=O)(c1ccc(Sc2nnnn2C2CCCC2)nc1)N1CCOCC1,inactive
19,NC(=O)Cn1nc(-c2cccc([N+](=O)[O-])c2)c2ccccc2c1=O,inactive
20,Cc1cc(/C=C(/C#N)c2nc3ccccc3n2C)cc(C)c1O,inactive
21,CC1CCC(NC(=O)c2ccccc2SCC#N)CC1 (configuration not stated),inactive
22,CC1CCN(C(=O)c2cccnc2-c2nc3ccccc3s2)CC1,inactive

row,Compound,Potency
1,CCCC(=O)Nc1cccc(-c2cc3cc(F)ccc3[nH]2)c1,inactive
2,Cc1nc(NC(=O)C(C)Sc2nnc(-c3ccccc3F)n2CC(C)C)sc1C (configuration not stated),inactive
3,O=C(Nc1cccc(I)c1)c1ccc2c3c(cccc13)CC2,inactive
4,COc1ccc(-c2noc(-c3cccc(OCC(=O)N4CCCC4)c3)n2)cc1,inactive
5,Cc1c(Cl)cccc1N(CC(=O)Nc1c(C)n(C)n(-c2ccccc2)c1=O)S(C)(=O)=O,inactive
6,CCS(=O)(=O)N1CCc2cc(C(=O)CSc3ccc(Cl)cc3)ccc21,inactive
7,COc1nc2ccccc2nc1N1CCC(C(=O)Nc2ccccc2F)CC1,inactive
8,Cc1cnc(NC(=O)c2nc(C)n(-c3ccc(F)cc3)n2)s1,inactive
9,COc1ccc(-c2csc(Nc3cccc(C)n3)n2)cc1OC,inactive
10,Fc1ccc(-c2ccc(CNCc3ccccc3)o2)cc1,inactive
11,Cc1ccc(-c2cc(C(=O)N3CCCCCC3)c3ccccc3n2)o1,inactive
12,N#Cc1ccccc1NC(=O)c1cnc2ccccc2n1,inactive
13,O=C(c1cccs1)c1cn(CCOc2ccc(Cl)cc2)c2ccccc12,inactive
14,COCCCNC(=O)Cc1c(C)c2ccc(OC(C)=O)c(OC(C)=O)c2oc1=O,inactive
15,CCOCCn1c(NCCCOC)nc2c1c(=O)[nH]c(=O)n2C,inactive
16,CCOC(=O)c1cc(NCc2c(Cl)cccc2Cl)ccc1N1CCOCC1,inactive
17,Cc1ccc(C)c(COC(=O)c2ccc3c(c2)NC(=O)CS3)c1,inactive
18,CCCNC(=O)NCc1nc(-c2ccc(OC)cc2)oc1C,inactive
19,COc1ccccc1-c1nc(C#N)c(NCc2ccccc2)o1,inactive
20,Cc1cccc(-c2nc3cc(NC(=O)CC(C)C)ccc3o2)c1,inactive
21,Cc1noc(C)c1CS(=O)(=O)c1ccc(Cl)cc1,inactive
22,CCCOc1ccc(NC(=O)COc2cccc(C)c2C)c2cccnc12,inactive

row,Compound,Potency
1,CCC(CC)NC(=O)COC(=O)c1ccc(C)c(C)c1,inactive
2,Cc1ccc(C(=O)NC2CCSC2=O)cc1C (configuration not stated),inactive
3,CC1CCC(=NNC(=S)NC2CCCCC2)CC1 (configuration not stated),inactive
4,COc1ccc(/C=C2\CCc3ccccc3C2=O)cc1Br,inactive
5,CCCCCNC(=O)N(C)Cc1ccc(C(=O)OC)cc1,inactive
6,O=C(O)c1c(F)c(F)c(F)c(F)c1-c1ccccc1,inactive
7,CC(C)CNC(=O)COC(=O)Cc1nn(C)c(=O)c2ccccc12,inactive
8,COc1ccc(C(=O)COC(=O)Cc2c(Cl)cccc2Cl)c(OC)c1,inactive
9,Cc1ccc2nc(-c3ccccn3)cc(C(=O)O)c2c1,inactive
10,CCC(C)n1cc(/C=C2\NC(=O)N(CC)C2=O)c2ccccc21 (configuration not stated),inactive
11,Cc1nc2cc(NC(C)C(=O)Nc3cccc(Cl)c3Cl)ccc2o1 (configuration not stated),inactive
12,O=c1[nH]c(=O)n(CCc2ccccc2)c2nccc(-c3ccc(Cl)cc3)c12,inactive
13,Cc1cccc(NC(=O)c2cc3cc(Br)ccc3oc2=O)c1,inactive
14,O=C(CSc1nc2ncccc2c(=O)n1-c1ccccc1)NC(=O)NC1CC1,inactive
15,CC(=O)N1CCN(c2c([N+](=O)[O-])cnc3ccc(Br)cc23)CC1,inactive
16,COC(=O)c1ccc(CNC(=O)CCCNC(=O)C(C)(C)C)cc1,inactive
17,Clc1ccc(CN2CCN(c3ncnc4nc[nH]c34)CC2)cc1,inactive
18,COCCN(CCOC)C(=O)Cc1n[nH]c(=O)c2ccccc12,inactive
19,CCc1ccc(Nc2nc3ccccc3nc2NS(=O)(=O)c2ccc(F)cc2)cc1,inactive
20,Cn1nc(C(=O)NCCc2ccc(F)cc2)c2ccccc2c1=O,inactive
21,CCC1CCCCN1S(=O)(=O)c1ccc(NC(=O)c2cc(-c3ccc(OC)cc3)on2)cc1 (configuration not stated),inactive
22,Cc1cc(=O)oc2c(C)c(OCC(=O)NCCc3ccc(S(N)(=O)=O)cc3)ccc12,inactive

row,Compound,Potency
1,Cc1ccsc1CNC(=O)CCc1ccc(F)c(F)c1,inactive
2,C(=N\N=C(c1ccccc1)c1ccccc1)/c1c[nH]c2ccccc12,inactive
3,Cn1c(=O)[nH]c(=O)c2c(C(=O)O)cc(C3CC3)nc21,inactive
4,CC(C)C(C#CC(O)(c1ccccc1)c1ccccc1)N(C)C (configuration not stated),inactive
5,COc1ccc(NC(C)=O)cc1S(=O)(=O)NC(c1ccc(F)cc1)c1cccs1 (configuration not stated),inactive
6,Cc1ccc(-c2cc(-c3ccccc3)c(C#N)c(SCCS(=O)Cc3ccccc3)n2)cc1 (configuration not stated),inactive
7,Cc1cc(SCC(=O)NC(=O)NCC(C)C)nc2ccccc12,inactive
8,COC(=O)c1cccc(N=Cc2cc(Cl)ccc2O)c1,inactive
9,COc1ccc(/C(=N/OC(=O)c2cccc(F)c2)c2nccc3cc(OC)c(OC)cc23)cc1OC,inactive
10,Cc1ccccc1NC(=O)Cn1cc(C(=O)c2cccs2)c2ccccc21,inactive
11,COc1c(C)cccc1C(=O)Nc1cccc2ncccc12,inactive
12,CC1CCCCN1C(=O)CSc1nc2ccccc2n1CCC#N (configuration not stated),inactive
13,CC(Sc1nc2ccccc2n1C)C(=O)NCc1ccc2c(c1)OCO2 (configuration not stated),inactive
14,CC1CCn2c(nc3cc(C(=O)N4CCN(c5ccccc5)CC4)ccc32)C1 (configuration not stated),inactive
15,Cc1cccc(C)c1NC(=O)CN(C)CC(=O)NC(=O)NCc1ccccc1,inactive
16,Cc1nc2cc(NC(C)C(=O)Nc3ccccc3F)ccc2o1 (configuration not stated),inactive
17,[O-]/[N+](=C\c1ccc2ccccc2n1)c1ccccc1,inactive
18,COc1cc(NC(=O)Cn2c3c(c(=O)n2-c2ccccc2)Cc2cc(Cl)ccc2O3)cc(OC)c1,inactive
19,CCOC(=O)CSCc1cccc(Cl)c1,inactive
20,Cc1ccc(CCNC(=O)c2noc(C)c2Cn2nc(C)cc2C)cc1,inactive
21,Cc1nc2ccc(C)c(C)c2s1,inactive
22,Cc1ccccc1C(C)N (configuration not stated),inactive

row,Compound,Potency
1,COc1ccc(-c2cc(C(=O)NC3CC(C)(C)NC(C)(C)C3)c3ccccc3n2)cc1OC,inactive
2,O=C(NCc1coc(-c2cccs2)n1)c1ccc(C(F)(F)F)cc1,inactive
3,Cc1ccc(-c2ccc(CCC(=O)O)n2NC(=O)c2ccc(F)cc2)cc1,inactive
4,COc1cccc(CNC(=O)COC(=O)c2c(F)cccc2F)c1,inactive
5,O=C1CC(c2cccc(Br)c2)c2c(n3c(nc4ccccc43)[nH]c2=O)N1 (configuration not stated),inactive
6,COc1ccc(CN(C(=O)COc2ccc(C)cc2)c2ccccn2)cc1OC,inactive
7,CCN(CC)C(=O)c1sc2nc(C(C)(C)C)nc(C)c2c1C,inactive
8,CCCCN(C)C(=O)C1CCC(Cn2c(=O)c3sccc3n(Cc3ccccc3)c2=O)CC1 (configuration not stated),inactive
9,CCOc1ccc(OCC(=O)NCCc2c[nH]c3ccccc23)cc1,inactive
10,Cc1cccc(N(C)C(=O)Cn2nc(Cc3cccnc3)c3ccccc3c2=O)c1,inactive
11,O=C(Nc1ncn(Cc2ccc(Cl)cc2)n1)c1ccn(COc2ccc(F)cc2F)n1,inactive
12,CCN(CC)C(=O)Oc1ccc2c(C)c(-c3ccccc3)c(=O)oc2c1,inactive
13,Cc1ccc(NC(=O)C(Sc2ccccc2)c2ccccc2)cc1C (configuration not stated),inactive
14,COc1ccc(NC(=O)CSCc2cc(=O)n3cc(C)ccc3n2)cc1Cl,inactive
15,CCCn1nc(C(=O)Nc2ncc(Cc3ccc(F)cc3)s2)ccc1=O,31.6 µM (active)
16,Cc1cc(C)c2c(c1)/C(=N/Nc1nc3ccccc3[nH]1)CCC2,4.47 µM (active)
17,O=C(CC12CC3CC(CC(C3)C1)C2)OCC(=O)c1ccc2c(c1)OCO2,inactive
18,Cc1occc1-c1nnc(SCC(=O)N2c3ccccc3CC2C)o1 (configuration not stated),inactive
19,O=C(CN1CCN(C(=O)c2nn(Cc3ccccc3)c(=O)c3ccccc23)CC1)Nc1ccc(F)cc1,inactive
